Results: the supplement of paper PMC11732987, “Enantioselective OTUD7B fragment discovery through chemoproteomics screening and high-throughput optimisation” (Communications Chemistry, 2025)

Experiments:
Experiment in all cases: log2 ratio of Biotin-Ahx-Ub-VS probe labelling (fragment/DMSO); higher = less target engagement (more negative = stronger competition), active = hit call of the paper (q ≤ 0.05, log2 ratio ≤ -1)
Conditions in all cases: compound concentration: 200 uM; treatment time: 3 h
[1] = molecular target: USP34 (UniProt Q70CQ2)
Chain of USP34 (Q70CQ2 whole entry, the tested form may be a part): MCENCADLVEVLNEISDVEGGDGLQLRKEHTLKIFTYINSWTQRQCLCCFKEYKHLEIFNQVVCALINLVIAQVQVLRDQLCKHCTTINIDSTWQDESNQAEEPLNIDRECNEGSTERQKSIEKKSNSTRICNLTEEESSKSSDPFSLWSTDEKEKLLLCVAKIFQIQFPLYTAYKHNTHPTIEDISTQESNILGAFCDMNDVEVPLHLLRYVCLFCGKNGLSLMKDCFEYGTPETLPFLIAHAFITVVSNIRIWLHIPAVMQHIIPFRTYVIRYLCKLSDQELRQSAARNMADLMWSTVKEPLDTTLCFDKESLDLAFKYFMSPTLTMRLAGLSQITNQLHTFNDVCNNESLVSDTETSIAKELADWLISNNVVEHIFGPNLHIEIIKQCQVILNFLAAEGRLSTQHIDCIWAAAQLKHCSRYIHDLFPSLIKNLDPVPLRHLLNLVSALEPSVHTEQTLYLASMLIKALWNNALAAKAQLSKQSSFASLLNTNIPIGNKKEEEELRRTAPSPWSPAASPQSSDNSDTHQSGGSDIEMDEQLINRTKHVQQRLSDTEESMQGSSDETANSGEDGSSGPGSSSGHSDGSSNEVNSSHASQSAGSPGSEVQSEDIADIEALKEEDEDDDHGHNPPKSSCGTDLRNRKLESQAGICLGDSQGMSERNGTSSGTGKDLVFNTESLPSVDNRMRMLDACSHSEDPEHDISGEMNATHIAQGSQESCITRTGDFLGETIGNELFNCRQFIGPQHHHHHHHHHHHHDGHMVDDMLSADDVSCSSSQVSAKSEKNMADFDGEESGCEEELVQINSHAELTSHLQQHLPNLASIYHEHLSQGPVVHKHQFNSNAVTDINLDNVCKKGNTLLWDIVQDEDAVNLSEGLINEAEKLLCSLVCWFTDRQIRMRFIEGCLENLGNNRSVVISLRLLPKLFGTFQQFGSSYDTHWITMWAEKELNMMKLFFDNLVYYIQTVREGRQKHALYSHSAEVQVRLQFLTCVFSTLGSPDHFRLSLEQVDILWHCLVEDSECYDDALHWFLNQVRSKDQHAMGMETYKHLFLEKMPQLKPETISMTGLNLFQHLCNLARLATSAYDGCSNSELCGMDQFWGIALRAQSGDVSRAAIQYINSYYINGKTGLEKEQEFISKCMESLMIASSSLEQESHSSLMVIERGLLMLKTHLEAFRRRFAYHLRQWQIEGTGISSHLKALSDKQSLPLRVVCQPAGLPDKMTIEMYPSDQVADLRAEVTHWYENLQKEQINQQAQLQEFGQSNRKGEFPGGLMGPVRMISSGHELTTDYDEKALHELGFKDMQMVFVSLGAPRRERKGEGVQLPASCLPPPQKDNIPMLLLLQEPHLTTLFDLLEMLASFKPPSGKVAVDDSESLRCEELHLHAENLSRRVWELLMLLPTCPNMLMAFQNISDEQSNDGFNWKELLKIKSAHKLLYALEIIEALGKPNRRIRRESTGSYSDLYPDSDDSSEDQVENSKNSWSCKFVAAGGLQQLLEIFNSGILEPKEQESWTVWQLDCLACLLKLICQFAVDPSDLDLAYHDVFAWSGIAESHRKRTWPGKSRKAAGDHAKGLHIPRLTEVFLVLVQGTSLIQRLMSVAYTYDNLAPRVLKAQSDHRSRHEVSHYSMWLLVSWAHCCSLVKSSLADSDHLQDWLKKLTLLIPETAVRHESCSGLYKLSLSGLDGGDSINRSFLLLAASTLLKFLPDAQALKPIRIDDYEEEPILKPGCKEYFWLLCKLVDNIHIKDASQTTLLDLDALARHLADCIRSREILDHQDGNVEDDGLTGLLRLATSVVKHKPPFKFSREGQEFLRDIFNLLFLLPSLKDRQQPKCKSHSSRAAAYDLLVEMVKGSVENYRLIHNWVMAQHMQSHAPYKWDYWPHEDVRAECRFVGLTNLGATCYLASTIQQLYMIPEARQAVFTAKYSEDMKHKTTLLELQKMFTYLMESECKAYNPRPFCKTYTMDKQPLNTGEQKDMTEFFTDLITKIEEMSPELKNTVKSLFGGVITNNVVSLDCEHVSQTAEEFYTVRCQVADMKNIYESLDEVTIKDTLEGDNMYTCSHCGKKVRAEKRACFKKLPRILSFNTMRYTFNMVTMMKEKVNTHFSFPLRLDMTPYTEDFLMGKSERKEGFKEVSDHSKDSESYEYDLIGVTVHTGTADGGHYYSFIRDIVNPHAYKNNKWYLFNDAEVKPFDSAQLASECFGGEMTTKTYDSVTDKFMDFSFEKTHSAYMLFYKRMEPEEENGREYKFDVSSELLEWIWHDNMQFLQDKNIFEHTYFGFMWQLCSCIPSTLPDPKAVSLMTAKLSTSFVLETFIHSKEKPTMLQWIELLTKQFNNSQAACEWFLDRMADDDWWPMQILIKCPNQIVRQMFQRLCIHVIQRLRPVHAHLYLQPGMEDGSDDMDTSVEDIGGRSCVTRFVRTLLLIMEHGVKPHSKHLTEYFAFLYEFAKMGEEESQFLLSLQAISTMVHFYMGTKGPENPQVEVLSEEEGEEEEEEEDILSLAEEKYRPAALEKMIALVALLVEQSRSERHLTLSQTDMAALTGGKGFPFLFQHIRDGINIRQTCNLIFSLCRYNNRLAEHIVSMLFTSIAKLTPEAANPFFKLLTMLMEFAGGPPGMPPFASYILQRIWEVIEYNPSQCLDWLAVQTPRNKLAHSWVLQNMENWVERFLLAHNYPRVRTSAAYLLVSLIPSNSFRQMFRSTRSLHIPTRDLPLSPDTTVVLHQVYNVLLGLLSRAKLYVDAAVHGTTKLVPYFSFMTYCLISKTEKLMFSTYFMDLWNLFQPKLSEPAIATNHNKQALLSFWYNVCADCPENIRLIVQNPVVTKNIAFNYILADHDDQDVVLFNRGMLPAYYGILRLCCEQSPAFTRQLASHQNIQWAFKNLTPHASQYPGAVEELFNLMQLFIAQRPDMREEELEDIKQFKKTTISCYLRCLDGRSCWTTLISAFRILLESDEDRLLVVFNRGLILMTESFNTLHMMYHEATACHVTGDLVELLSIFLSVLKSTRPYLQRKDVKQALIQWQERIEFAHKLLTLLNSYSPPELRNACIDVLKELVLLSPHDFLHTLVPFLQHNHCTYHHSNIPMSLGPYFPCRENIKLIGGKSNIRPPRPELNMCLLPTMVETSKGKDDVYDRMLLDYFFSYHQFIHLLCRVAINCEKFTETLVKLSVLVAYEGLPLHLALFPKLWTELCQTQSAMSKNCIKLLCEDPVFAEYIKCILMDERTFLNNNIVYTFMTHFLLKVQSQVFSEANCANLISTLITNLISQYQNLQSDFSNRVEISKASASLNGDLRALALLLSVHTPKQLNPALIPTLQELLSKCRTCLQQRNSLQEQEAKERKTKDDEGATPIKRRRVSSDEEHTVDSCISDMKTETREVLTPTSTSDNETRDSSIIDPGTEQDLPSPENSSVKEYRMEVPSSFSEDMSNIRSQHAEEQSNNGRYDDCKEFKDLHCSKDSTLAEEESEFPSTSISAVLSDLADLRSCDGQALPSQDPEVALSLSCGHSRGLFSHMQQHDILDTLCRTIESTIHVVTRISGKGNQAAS
Summary of the method: (§1)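 Global-median-normalised Spectronaut label-free quantities were compared by unpaired t-test, and values are average log2 ratios of fragment over vehicle. Only proteins with ≥2 unique peptides were used. HEK293T lysate (495 µg per sample) was treated in triplicate with fragment at 200 µM or vehicle for 3 h and then with Biotin-Ahx-Ub-VS at 0.5 µM final for 1 h. Labelled DUBs were then NeutrAvidin-enriched, digested with LysC and trypsin, and run by diaPASEF LC-MS/MS.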

[2] = molecular target: T1, USP36 (UniProt Q9P275)
T1 sequence (whole entry): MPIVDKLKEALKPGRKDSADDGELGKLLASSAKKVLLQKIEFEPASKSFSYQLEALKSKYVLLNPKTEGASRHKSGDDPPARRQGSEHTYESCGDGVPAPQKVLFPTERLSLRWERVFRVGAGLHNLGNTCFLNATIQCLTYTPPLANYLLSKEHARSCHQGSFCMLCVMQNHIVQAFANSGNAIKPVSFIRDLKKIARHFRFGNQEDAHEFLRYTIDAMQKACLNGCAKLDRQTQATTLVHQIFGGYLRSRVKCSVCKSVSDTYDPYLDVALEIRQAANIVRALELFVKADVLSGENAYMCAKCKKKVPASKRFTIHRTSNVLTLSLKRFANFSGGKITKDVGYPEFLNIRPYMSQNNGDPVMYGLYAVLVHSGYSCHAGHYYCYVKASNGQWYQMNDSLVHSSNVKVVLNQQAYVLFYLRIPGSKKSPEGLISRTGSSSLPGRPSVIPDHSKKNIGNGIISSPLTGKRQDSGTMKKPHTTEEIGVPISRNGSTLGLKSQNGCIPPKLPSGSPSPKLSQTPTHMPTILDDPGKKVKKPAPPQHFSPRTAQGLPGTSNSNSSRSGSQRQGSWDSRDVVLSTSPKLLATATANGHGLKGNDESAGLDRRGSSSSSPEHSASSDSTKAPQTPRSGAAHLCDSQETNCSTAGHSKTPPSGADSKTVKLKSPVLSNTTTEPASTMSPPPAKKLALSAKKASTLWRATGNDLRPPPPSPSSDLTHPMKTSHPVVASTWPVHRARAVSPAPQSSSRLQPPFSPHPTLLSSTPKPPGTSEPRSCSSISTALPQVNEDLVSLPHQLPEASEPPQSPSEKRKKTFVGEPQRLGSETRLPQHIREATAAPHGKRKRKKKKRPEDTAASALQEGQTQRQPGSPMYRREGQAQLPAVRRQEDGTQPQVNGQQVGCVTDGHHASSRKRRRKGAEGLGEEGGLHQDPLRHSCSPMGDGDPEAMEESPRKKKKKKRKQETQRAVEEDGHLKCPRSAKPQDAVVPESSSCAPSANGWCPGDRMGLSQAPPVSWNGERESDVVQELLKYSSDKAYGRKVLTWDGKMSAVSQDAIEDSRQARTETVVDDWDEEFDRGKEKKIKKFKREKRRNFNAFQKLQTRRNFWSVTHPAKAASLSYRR
Summary of the method: as §1

[3] = molecular target: T2, USP38 (UniProt Q8NB14)
T2 sequence (whole entry): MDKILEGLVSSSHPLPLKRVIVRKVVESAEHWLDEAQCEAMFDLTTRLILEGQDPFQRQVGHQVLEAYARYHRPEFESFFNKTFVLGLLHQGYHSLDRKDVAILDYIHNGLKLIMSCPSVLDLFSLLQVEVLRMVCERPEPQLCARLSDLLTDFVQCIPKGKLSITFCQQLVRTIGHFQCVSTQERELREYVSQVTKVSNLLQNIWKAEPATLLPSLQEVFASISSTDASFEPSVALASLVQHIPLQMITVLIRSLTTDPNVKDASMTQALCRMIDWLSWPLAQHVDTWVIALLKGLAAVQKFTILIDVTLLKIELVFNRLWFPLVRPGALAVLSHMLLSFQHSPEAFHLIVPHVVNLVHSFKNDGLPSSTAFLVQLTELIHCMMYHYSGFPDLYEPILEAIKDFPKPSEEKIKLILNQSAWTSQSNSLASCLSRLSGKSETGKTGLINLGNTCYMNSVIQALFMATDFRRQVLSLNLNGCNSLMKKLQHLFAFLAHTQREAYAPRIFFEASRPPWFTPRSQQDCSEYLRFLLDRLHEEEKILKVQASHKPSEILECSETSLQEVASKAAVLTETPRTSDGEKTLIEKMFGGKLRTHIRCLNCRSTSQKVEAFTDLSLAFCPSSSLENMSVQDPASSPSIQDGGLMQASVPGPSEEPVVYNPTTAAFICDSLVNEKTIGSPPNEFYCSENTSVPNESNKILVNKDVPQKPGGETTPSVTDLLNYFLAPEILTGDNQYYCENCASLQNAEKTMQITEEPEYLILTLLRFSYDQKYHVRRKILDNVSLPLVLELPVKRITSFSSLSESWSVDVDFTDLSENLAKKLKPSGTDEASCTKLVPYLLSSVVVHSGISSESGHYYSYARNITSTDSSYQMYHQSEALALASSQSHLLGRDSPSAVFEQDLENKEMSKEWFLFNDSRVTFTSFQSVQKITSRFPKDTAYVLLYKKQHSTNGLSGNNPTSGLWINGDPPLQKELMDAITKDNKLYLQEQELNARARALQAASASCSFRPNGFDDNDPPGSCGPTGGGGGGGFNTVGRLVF
Summary of the method: as §1

[4] = molecular target: T3, USP39 (UniProt Q53GS9)
T3 sequence (whole entry): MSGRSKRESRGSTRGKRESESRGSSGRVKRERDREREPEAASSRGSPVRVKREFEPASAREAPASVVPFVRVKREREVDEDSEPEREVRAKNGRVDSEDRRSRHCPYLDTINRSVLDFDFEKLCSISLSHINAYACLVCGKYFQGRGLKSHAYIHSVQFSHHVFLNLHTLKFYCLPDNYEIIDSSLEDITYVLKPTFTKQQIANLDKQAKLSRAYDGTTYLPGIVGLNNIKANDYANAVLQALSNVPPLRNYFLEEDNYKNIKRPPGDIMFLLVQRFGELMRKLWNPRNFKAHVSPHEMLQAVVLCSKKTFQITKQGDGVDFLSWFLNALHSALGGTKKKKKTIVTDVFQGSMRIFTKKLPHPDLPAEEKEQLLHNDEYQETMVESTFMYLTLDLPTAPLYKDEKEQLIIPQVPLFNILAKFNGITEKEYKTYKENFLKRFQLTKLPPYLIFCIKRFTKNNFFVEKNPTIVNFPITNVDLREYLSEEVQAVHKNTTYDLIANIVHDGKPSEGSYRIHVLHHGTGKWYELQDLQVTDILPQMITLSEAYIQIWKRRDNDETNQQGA
Summary of the method: as §1

[5] = molecular target: T4, USP4 (UniProt Q13107)
T4 sequence (whole entry): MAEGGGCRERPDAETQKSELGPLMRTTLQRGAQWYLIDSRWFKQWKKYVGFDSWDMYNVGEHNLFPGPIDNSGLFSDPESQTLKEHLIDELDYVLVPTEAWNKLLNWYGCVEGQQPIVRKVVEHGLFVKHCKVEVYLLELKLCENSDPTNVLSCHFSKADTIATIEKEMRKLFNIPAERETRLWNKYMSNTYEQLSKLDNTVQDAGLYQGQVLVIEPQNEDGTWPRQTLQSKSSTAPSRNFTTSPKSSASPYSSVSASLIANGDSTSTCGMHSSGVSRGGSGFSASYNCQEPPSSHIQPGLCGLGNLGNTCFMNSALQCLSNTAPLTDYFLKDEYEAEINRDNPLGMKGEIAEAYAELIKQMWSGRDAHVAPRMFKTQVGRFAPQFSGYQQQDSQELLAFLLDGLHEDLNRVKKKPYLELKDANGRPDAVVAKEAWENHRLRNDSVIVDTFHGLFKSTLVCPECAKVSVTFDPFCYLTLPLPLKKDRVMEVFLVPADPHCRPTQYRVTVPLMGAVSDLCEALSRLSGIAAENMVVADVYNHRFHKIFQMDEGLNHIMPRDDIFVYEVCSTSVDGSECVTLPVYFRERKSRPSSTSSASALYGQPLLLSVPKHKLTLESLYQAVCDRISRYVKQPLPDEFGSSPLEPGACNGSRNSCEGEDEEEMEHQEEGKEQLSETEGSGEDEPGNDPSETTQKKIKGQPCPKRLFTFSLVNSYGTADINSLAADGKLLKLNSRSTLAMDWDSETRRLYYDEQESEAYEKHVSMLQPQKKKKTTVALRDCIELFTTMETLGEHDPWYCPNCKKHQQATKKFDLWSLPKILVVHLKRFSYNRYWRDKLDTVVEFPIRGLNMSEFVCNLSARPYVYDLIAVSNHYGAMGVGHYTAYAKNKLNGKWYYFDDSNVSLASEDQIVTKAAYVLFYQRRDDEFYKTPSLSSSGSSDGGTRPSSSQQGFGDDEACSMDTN
Summary of the method: as §1

Measured: log2 ratio of Biotin-Ahx-Ub-VS probe labelling

Cc1ncc2c(n1)CCN(C(=O)CCl)C2
inactive: [1] -0.14 | [2] -0.0392 | [3] -0.067 | [4] 0.0209 | [5] -0.35
